Data reported in the supplement of paper PMC11732987, “Enantioselective OTUD7B fragment discovery through chemoproteomics screening and high-throughput optimisation” (Communications Chemistry, 2025).

Assays:
Assay in all cases: log2 ratio of Biotin-Ahx-Ub-VS probe labelling (fragment/DMSO); higher = less target engagement (more negative = stronger competition), active = hit call of the paper (q ≤ 0.05, log2 ratio ≤ -1)
Conditions in all cases: compound concentration: 200 uM; treatment time: 3 h
OTUD6B = molecular target: T1, OTUD6B (UniProt Q8N6M0)
T1 sequence (whole entry): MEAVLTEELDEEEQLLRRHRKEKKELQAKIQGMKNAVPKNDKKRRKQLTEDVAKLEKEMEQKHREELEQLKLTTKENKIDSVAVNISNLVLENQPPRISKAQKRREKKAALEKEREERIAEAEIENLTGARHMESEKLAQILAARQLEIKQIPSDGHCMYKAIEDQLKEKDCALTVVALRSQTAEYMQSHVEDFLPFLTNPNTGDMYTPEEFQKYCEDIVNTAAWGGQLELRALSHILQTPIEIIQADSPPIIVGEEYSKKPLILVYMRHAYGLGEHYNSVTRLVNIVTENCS
In short: (§1)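 In triplicate, 495 µg of HEK293T lysate per sample was incubated with fragment at 200 µM or vehicle for 3 h. Biotin-Ahx-Ub-VS was then added to 0.5 µM final for 1 h, and labelled DUBs were captured with NeutrAvidin, digested with LysC and trypsin, and measured by diaPASEF LC-MS/MS. Data are average log2 fragment/vehicle ratios by unpaired t-test from global-median-normalised Spectronaut label-free quantities, restricted to proteins with ≥2 unique peptides.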

OTUD7B = molecular target: T2, OTUD7B (UniProt Q6GQQ9)
T2 sequence (whole entry): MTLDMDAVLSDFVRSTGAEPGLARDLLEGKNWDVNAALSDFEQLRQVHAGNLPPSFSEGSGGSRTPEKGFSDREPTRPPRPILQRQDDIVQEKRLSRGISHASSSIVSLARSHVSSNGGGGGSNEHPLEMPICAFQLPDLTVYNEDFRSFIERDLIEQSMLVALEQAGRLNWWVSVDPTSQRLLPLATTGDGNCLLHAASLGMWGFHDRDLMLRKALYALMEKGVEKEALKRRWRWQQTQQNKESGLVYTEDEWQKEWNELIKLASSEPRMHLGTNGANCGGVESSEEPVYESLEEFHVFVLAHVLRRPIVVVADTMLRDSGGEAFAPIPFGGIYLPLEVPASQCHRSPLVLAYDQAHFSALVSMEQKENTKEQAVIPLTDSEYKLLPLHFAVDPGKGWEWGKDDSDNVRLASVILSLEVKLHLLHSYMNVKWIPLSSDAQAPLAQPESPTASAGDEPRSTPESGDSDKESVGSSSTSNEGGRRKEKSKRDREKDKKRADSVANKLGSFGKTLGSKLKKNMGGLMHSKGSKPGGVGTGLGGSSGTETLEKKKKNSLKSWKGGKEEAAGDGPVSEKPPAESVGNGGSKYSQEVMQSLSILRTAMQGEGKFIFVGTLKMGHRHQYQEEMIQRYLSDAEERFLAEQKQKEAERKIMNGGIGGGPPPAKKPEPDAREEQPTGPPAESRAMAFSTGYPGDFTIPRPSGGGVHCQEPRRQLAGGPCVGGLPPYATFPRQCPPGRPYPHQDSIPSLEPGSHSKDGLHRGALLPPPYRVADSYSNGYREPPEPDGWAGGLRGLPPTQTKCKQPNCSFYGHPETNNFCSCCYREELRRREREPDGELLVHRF
In short: as §1

PRPF8 = PRPF8 (UniProt Q6P2Q9)
In short: as §1

PSMD7 = molecular target: T3, PSMD7 (UniProt P51665)
T3 sequence (whole entry): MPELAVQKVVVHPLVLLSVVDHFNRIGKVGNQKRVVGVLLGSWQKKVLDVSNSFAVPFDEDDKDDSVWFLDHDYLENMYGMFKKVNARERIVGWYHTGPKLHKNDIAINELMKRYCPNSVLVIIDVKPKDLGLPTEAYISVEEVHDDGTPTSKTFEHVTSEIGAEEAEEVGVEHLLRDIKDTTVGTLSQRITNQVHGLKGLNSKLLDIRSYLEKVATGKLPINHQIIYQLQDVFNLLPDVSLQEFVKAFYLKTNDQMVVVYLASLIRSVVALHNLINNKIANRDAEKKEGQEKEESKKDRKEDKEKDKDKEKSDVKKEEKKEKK
In short: as §1

UCHL1 = UCHL1 (UniProt P09936)
UCHL1, sequence (P09936 whole entry, looked up): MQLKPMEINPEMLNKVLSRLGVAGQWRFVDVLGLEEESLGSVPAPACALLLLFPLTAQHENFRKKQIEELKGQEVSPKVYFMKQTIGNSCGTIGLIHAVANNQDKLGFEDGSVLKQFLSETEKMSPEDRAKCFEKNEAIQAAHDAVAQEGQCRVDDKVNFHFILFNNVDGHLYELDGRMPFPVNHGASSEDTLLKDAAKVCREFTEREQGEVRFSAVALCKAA
In short: as §1

UCHL3 = molecular target: T4, UCHL3 (UniProt P15374)
T4 sequence (whole entry): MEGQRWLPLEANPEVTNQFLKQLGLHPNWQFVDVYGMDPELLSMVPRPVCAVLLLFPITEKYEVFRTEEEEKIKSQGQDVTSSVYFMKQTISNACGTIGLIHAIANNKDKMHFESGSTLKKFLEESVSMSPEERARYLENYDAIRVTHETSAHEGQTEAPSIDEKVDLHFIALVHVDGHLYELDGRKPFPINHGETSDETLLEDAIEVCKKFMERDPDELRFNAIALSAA
In short: as §1

UCHL5 = molecular target: T5, UCHL5 (UniProt Q9Y5K5)
T5 sequence (whole entry): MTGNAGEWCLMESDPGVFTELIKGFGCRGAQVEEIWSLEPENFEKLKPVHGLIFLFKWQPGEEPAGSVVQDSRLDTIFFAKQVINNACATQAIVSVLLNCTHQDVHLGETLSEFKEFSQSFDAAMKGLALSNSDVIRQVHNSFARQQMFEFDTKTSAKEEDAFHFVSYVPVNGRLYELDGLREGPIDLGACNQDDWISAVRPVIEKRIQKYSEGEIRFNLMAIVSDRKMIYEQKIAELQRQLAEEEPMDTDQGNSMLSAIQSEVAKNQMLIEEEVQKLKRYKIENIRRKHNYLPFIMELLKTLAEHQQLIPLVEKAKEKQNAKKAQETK
In short: as §1

USP10 = USP10 (UniProt Q14694)
USP10, sequence (Q14694 whole entry): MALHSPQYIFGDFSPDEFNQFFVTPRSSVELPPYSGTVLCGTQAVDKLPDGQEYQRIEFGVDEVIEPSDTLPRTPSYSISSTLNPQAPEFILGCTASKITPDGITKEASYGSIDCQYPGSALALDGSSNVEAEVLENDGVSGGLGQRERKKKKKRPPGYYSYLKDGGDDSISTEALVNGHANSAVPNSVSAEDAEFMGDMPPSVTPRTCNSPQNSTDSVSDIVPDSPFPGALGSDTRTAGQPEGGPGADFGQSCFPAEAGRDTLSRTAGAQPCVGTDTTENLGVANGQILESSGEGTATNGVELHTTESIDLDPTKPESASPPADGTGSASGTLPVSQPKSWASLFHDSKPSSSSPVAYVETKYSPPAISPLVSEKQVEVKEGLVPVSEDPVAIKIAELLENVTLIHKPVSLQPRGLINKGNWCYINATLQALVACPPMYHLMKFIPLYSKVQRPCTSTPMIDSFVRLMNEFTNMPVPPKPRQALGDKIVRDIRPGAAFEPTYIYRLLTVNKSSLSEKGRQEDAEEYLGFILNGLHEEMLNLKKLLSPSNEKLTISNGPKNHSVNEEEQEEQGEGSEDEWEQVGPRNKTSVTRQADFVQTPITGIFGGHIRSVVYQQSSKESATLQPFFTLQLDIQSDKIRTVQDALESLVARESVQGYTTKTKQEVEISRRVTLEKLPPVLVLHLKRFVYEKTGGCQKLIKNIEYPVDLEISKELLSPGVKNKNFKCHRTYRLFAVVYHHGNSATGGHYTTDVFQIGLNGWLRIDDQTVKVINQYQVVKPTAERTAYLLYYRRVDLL
In short: as §1

USP15 = molecular target: T6, USP15 (UniProt Q9Y4E8)
T6 sequence (whole entry): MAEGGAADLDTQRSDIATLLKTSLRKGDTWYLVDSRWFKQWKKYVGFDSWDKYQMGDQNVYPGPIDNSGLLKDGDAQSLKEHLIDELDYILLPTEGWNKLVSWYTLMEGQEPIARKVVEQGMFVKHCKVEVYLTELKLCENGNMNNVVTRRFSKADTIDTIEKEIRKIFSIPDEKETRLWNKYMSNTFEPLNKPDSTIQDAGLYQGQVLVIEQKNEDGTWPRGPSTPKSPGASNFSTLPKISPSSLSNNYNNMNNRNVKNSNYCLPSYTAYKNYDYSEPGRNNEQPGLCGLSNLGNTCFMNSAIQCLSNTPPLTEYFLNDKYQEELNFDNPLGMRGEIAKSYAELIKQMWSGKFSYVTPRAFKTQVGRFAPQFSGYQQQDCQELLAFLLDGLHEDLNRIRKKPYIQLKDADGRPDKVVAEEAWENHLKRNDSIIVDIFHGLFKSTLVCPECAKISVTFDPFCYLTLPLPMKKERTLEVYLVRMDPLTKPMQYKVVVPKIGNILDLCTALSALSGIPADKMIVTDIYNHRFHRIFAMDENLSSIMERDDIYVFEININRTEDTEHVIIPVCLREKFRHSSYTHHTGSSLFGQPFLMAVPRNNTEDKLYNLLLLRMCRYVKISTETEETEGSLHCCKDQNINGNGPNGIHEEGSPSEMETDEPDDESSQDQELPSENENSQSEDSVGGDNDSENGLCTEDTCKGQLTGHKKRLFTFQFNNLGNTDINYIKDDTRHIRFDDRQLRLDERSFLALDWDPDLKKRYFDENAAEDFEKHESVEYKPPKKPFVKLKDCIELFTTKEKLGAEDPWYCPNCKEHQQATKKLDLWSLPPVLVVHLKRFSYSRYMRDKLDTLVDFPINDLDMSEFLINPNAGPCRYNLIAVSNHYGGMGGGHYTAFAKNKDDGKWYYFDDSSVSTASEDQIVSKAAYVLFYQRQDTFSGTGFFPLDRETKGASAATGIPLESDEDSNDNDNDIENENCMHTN
In short: as §1

USP16 = USP16 (UniProt Q9Y5T5)
USP16, sequence (Q9Y5T5 whole entry, looked up): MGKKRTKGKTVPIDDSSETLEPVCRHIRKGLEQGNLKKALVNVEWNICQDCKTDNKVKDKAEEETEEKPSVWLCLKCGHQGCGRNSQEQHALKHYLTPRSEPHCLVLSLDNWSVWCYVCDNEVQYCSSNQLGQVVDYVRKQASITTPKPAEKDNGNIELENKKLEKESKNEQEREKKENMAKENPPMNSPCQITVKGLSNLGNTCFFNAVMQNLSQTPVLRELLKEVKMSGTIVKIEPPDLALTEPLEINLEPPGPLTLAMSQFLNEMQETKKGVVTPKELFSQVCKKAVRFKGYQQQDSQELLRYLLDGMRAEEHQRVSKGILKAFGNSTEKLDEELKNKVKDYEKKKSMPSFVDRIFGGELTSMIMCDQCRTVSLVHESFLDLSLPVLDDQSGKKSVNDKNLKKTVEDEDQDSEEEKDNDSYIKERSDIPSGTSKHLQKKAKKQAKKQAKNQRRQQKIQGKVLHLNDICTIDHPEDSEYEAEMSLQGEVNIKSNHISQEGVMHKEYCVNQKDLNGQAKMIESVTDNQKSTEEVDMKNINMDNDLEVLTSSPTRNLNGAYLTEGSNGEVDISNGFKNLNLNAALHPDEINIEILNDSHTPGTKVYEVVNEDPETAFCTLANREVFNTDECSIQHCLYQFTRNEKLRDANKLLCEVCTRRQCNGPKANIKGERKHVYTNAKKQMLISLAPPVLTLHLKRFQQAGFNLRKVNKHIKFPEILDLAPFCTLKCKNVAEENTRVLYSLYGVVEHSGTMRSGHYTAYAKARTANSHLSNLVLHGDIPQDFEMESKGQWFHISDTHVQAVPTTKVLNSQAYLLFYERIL
In short: as §1

Measured: log2 ratio of Biotin-Ahx-Ub-VS probe labelling

Cl.Cn1ncc2c1CC(NC(=O)CCl)CC2 (stereo not given)
inactive: OTUD6B 0.0134 | OTUD7B -0.999 | PRPF8 0.142 | PSMD7 -0.2 | UCHL3 0.377 | UCHL5 -0.0217 | USP10 -0.106 | USP15 -0.0211 | USP16 -0.62
active: UCHL1 -1.84
